Measured values reported in PubChem BioAssay AID2314 (National Center for Advancing Translational Sciences (NCATS), 2010).
Among all 300,000 compounds or so, about 37,000 (12%) were called active. Shown is part of a subset that was picked to be rich in actives. Values without a mark were called inactive. Cut-off read from the data, not from the text of the source: active = max response mostly above about 13% (no sharp cut-off); inactive = mostly below about 14%.

Experiment: Cycloheximide Counterscreen for Small Molecule Inhibitors of Shiga Toxin; note: read at 38.3 µM for the half of the compounds with a filed dose; 0% is about no effect
Details: cell reporter, cycloheximide protein synthesis inhibition counterscreen; active compounds read high

| SMILES | max response |
| --- | --- |
| CCNCc1cc2cc(C)ccc2[nH]c1=O | 4.83% |
| Cc1ccc(S(=O)(=O)N(CC(=O)NCCSC2CCCCC2)c2ccccc2F)cc1 | -3.31% |
| CCS(=O)(=O)Nc1ccc(C(=O)NCCSc2ccccc2)cc1 | 30% (active) |
| NNC(=O)c1nnn(-c2nonc2N)c1CN1CCCC1 | -0.43% |
| Cc1cc(C(=O)NNS(=O)(=O)c2ccccc2C(F)(F)F)nn1C(C)(C)C | 7.74% |
| C=CCNC(=O)c1cc(-c2ccccc2O)on1 | 59.8% (active) |
| COCCNC(=S)c1ccc(OC)cc1 | 5.78% |
| CC(C)[C@@H]1COC(c2cccc(C3=N[C@H](C(C)C)CO3)c2)=N1 | 33.7% (active) |
| c1ccc(Nc2nc(N3CCOCC3)c3ccccc3n2)cc1 | 3.89% |
| CN(C)CCSc1nc(N)c2c3c(sc2n1)COC(C)(C)C3 | -2.73% |
| Cn1c(SCC(=O)c2ccc(F)cc2)nnc1-c1ccccn1 | 6.35% |
| CC(C)C(=O)NCC(c1cccs1)S(=O)(=O)c1ccc(F)cc1 (centres undefined) | -4.81% |
| COC(=O)c1ccc(/C=N\n2c(C)nnc2C)cc1 | -2.39% |
| Nc1nc(Nc2ccccc2F)nc(NC2CCCCC2)c1[N+](=O)[O-] | -1.02% |
| C#CCSc1nnc(-c2sc3ccccc3c2Cl)o1 | 46.5% (active) |
| NCCCCC(N)C(=O)O (centres undefined) | -7.46% |
| CC1CN(C(=S)Nc2ccc(S(N)(=O)=O)cc2)CC(C)O1 (centres undefined) | -1.03% |
| CCC(C)(C)c1ccc(Oc2ccc(NC(=O)COC(=O)C3=COCCO3)cc2)cc1 | 5.65% |
| CC(C)=CCCC1(C)C=Cc2c(ccc3c2[nH]c2cc(O)c(C)cc23)O1 (centres undefined) | 14% (active) |
| Cc1cc(N/C=C\C(=O)c2ccc(Cl)c(Cl)c2)no1 | 11.9% (active) |
| O=C(NNC(=O)C1CCN(c2ncccn2)CC1)c1ccccc1 | -2.14% |
| CC(=O)c1ccc(S(=O)(=O)N2CCC(Oc3ccc(-n4cnnn4)cc3)CC2)cc1 | -8.92% |
| Cc1cccc(CNS(=O)(=O)c2ccc(-c3cnc(C4CC4)o3)cc2)c1 | 18.8% |
| Cc1cccc(-c2nc3c(c(SCC(=O)N4CCOCC4)n2)CCCC3)c1 | -3.15% |
| Cc1ccccc1-c1n[nH]c(=S)n1C | 6.29% |

| SMILES | max response |
| --- | --- |
| Cc1nn(C)c(C)c1Sc1ccccc1N | 1.39% |
| CS(=O)(=O)c1sc2nc(-c3ccccc3)cc(-c3ccccc3)c2c1N | -3.03% |
| O=C(COc1cc(Cl)c(Cl)cc1Cl)NC(=O)NC1CCCC1 | -3.88% |
| COc1ccc(S(=O)(=O)N(C)C)cc1NC(=O)CSc1ncccn1 | 8.4% |
| O=C(CC1N=C2c3ccccc3N=C(SCc3ccccc3Cl)N2C1=O)NCc1ccco1 (centres undefined) | 18% (active) |
| COc1c(C)cc(C(=O)C2CCCN(S(=O)(=O)c3c(C)noc3C)C2)cc1C (centres undefined) | 5.32% |
| O=C(NCCc1nnc2ccc(SCC(=O)N3CCOCC3)nn12)c1ccccc1 | -4.07% |
| Cc1ccccc1C(=O)Nc1ccc(N2CCCCCC2)cc1 | 19% (active) |
| c1cncc(-c2nnc3n2C2(CCCCC2)Cc2ccccc2-3)c1 | -1.12% |
| CC(CNc1ccc([N+](=O)[O-])cc1)NC(=O)c1ccccc1Br (centres undefined) | -2.28% |
| O=C(OCC(=O)c1c[nH]c2ccccc12)c1cccc(O)c1 | 72.9% (active) |
| COC(=O)c1ccccc1NC(=O)c1ccccc1NS(C)(=O)=O | -1.19% |
| CCOc1ccc(Nc2nc(Cl)nc(N3CCN(c4ccc(OC)cc4)CC3)n2)cc1 | 1.38% |
| CCOC(=O)N1CCN(Cc2nc(Cc3cccc(C(F)(F)F)c3)no2)CC1 | 9.29% |
| CC1(C)SC2C(NC(=O)COc3ccccc3)C(=O)N2C1C(=O)O (centres undefined) | -0.647% |
| CCOc1cc(NC(=S)NCCCOC)c(OCC)cc1NC(=O)c1ccco1 | 2.79% |
| O=C(CN1CCN(c2ccc(O)cc2)CC1)Nc1ccc(-c2ccccc2)cc1 | -0.918% |
| CCCCC(CC)CNC(=O)C(=O)C1C(=O)Nc2ccccc21 (centres undefined) | 15.4% |
| COc1ccc(OCCCC(=O)NCCc2ccccc2)cc1 | -2.28% |
| CC(C)C(c1nnnn1C1CCCCC1)N1CCN(C(=O)c2ccco2)CC1 (centres undefined) | -3.08% |
| CSCCNC(=O)c1ccc2nc(Cc3ccccc3F)oc2c1 | 54.4% (active) |
| COC(=O)C1=CN(Cc2ccc(OC)cc2)C=C(C(=O)OC)C1c1ccc(O)c(OC)c1 | -3.7% |
| Cc1nc(NC(=O)c2ccc3c(c2)OCCO3)ccc1Br | 57.9% (active) |
| CC(=O)NS(=O)(=O)c1ccc(NC(=O)C2C3C=CC(C3)C2C(=O)O)cc1 (centres undefined) | -2.43% |
